{"source": "PubChem BioAssay (NCATS)", "key": {"[1]": {"molecular_target": "Calcium and integrin-binding protein 1 (Homo sapiens) (UniProt Q99828)", "sequence (Q99828 whole entry, looked up)": "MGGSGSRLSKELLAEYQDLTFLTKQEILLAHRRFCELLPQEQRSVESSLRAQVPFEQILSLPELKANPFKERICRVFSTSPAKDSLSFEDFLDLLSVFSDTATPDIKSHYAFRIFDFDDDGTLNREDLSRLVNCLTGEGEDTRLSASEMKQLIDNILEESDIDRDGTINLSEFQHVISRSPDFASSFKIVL", "test": "Primary qHTS for Identification of Calcium Integrin Binding Protein 1 (CIB1) Competitor (AID 1508620);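 also: GST tagged CIB1 binding a fluorescein labelled alphaIIb integrin peptide tracer; top concentration of the series differs between compounds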", "procedure,_shortened": "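CIB1-GST (1 uM final) and compound incubated 15 min at room temperature before adding FITC-alphaIIb peptide tracer (100 nM final). Competition for binding read by fluorescence polarization (ex 480, em 540) after another 15 min at room temperature.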"}, "[2]": {"molecular_target": "Glutathione peroxidase 1 (Homo sapiens) (UniProt P07203)", "sequence (P07203 whole entry, looked up)": "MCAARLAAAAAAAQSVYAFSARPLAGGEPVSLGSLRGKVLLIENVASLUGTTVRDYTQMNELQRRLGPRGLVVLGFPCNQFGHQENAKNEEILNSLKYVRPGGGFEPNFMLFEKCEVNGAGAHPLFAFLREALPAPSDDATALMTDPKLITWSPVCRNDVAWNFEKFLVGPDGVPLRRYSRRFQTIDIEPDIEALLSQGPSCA", "test": "Primary qHTS Assay for Inhibitors of Recombinant Selenoprotein Glutathione Peroxidase 1 (GPX1) (AID 1845191); also: nearly all actives have a fitted effect of over 65% in size", "procedure,_shortened": "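10 nM GPX1 + cpd, 30 min RT; start w/ 1 mM GSH, 0.5 mM cumene hydroperoxide, 0.5 mM NADPH, 100 nM GR, 0.01% BSA; buffer 50 mM Tris-HCl pH 7.5, 2 mM EDTA, 150 mM NaCl; Fl 340/450, 0 & 15 min.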"}, "[3]": {"molecular_target": "Phospholipid hydroperoxide glutathione peroxidase GPX4 (Homo sapiens) (UniProt P36969)", "sequence (P36969 whole entry, looked up)": "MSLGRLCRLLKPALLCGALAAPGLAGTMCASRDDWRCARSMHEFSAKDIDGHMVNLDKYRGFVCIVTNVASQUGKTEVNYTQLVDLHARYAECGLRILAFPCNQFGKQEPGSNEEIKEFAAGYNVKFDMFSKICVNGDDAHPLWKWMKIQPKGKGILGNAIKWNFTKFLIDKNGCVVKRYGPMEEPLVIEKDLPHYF", "test": "Primary qHTS Assay for Inhibitors of Recombinant Selenoprotein Glutathione Peroxidase 4 (GPX4) (AID 1845192); also: nearly all actives have a fitted effect of over 65% in size", "conditions": "outcome: at 50 µM (top of the series) unless noted", "procedure,_shortened": "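NADPH consumption, followed by fluorescence at 340/450 nm between 0 and 15 min, reports GPX4 activity via coupled glutathione reductase (100 nM). Enzyme 200 nM was pre-exposed to compound 30 min; 0.5 mM cumene hydroperoxide and 1 mM GSH served as substrates.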"}, "[4]": {"test": "qHTS drug screen for cell cycle checkpoint inhibitors in PARPi-resistant BRCA-mutant ovarian cancer cell lines. (AID 1963452; calls by dose curve)", "conditions": "PEO1/OlaR viability, CellTiter-Glo luminescence, 96 h, stronger effect = lower value", "procedure,_shortened": "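PEO1, PEO4 and PEO1/OlaR ovarian cancer cells, 600 per well, exposed 96 h at 37C to a dilution series. Viability read by CellTiter-Glo luminescence, normalized to DMSO and empty wells; activity summarized as Z-AUC.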"}, "[5]": {"test": "AP1 Signaling Pathway (AID 357; active = well fitted curve in either direction with a large enough effect, not every such curve was filed as active;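 also: ME-180 reporter cells stimulated with EGF at its EC50 level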)", "conditions": "ME-180 AP-1-bla reporter, EGF-induced, beta-lactamase ratio, 5 h; at 7.69 µM (top of the series) unless noted", "procedure,_shortened": "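Beta-lactamase reporter under AP-1 response element, ME-180 background. Stimulus: EC50 EGF. Compound exposure 5 h, 37 °C. Detection: CCF4, 2.5 h RT, 460/530 nm. Values: AC50 from titration.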"}, "[6]": {"test": "NFAT Signaling Pathway (AID 444; active = well fitted curve in either direction with a large enough effect, not every such curve was filed as active;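 also: carbachol stimulus at about its EC50 of 1 µM final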)", "conditions": "Jurkat NFAT-bla M1, carbachol, beta-lactamase ratio, 5 h; at 7.69 µM (top of the series) unless noted", "procedure,_shortened": "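Read-out: CCF4 FRET ratio (460 nm/530 nm) after 1 h RT dye loading, used for %activity and AC50 from titration series. Cells: Jurkat NFAT-β-lactamase/M1 line, treated with compound plus 1 uM carbachol for 5 h, 37 °C.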"}, "[7]": {"molecular_target": "Glucocorticoid receptor (Homo sapiens) (UniProt P04150)", "sequence (P04150 whole entry, looked up)": "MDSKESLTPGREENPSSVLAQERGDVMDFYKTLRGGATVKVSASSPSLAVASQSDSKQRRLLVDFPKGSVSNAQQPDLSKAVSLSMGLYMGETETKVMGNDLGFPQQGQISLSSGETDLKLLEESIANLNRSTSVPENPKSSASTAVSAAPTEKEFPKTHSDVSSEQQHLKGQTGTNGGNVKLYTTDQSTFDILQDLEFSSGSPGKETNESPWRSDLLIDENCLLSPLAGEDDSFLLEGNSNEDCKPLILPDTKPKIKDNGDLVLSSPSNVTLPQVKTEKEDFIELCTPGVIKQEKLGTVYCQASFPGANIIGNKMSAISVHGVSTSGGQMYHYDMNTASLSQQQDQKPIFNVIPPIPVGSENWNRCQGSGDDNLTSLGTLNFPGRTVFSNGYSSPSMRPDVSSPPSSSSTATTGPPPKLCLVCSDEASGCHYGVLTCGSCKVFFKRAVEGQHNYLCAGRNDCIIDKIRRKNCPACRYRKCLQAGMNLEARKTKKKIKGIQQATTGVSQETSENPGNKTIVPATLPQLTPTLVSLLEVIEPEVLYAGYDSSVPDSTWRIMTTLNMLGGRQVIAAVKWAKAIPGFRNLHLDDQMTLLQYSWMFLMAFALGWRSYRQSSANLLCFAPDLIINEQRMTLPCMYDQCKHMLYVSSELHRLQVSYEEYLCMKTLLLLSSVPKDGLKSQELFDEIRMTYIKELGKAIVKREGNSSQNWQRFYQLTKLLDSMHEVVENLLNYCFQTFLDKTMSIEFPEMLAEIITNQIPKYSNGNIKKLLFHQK", "test": "GR-GFP Redistribution (AID 450;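 active = compounds whose dose series gives a full or clear partial fitted curve of increased nuclear translocation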; also: potency is read from the fitted curve at half-maximal effect)", "conditions": "U2OS GR-GFP nuclear translocation, laser cytometry, 2 h"}, "[8]": {"molecular_target": "Mitogen-activated protein kinase 10 (Mus musculus) (UniProt Q61831)", "test": "JNK3 AlphaScreen Assay (AID 530; active = well fitted curve in either direction with a large enough effect, not every such curve was filed as active;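 also: kinase came from lysate of stimulated human HepG2 cells; signal reports phosphorylation of biotinylated GST-cJun 1-79 at Ser73 with 10 µM ATP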)", "procedure,_shortened": "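Room-temperature AlphaScreen kinase assay; pre-activated HepG2 lysate as JNK3 source, biotin-GST-cJun(1-79) substrate, 10 uM ATP, compound 15 min preincubation.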"}, "[9]": {"molecular_target": "Rap guanine nucleotide exchange factor 3 (Homo sapiens) (UniProt O95398)", "sequence (O95398 whole entry, looked up)": "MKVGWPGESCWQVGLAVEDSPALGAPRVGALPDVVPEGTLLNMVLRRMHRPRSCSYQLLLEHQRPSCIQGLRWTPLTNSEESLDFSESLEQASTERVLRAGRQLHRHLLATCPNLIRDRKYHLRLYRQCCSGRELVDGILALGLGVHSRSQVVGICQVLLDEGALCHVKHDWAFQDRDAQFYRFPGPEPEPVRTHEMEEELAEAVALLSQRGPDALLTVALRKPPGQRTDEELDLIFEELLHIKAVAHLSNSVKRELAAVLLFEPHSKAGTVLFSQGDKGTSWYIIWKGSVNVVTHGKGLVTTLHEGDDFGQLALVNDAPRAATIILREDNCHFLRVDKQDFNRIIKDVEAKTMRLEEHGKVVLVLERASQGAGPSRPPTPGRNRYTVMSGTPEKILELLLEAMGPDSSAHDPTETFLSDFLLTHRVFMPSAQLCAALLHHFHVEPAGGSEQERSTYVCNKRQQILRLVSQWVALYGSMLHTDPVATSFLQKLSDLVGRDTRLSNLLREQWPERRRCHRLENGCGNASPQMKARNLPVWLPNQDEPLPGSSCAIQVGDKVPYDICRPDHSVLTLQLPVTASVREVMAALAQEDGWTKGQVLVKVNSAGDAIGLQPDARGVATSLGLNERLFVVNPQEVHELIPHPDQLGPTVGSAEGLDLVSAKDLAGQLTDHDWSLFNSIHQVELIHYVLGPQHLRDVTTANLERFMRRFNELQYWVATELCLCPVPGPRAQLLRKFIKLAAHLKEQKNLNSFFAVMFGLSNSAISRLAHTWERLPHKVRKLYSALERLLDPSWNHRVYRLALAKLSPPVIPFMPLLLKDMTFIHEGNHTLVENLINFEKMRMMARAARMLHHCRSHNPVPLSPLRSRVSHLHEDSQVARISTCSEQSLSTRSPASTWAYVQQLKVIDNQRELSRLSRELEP", "test": "Confirmatory qHTS for agonist of cAMP-regulated guanine nucleotide exchange factor 3 (EPAC1) (AID 1645881);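 also: EPAC1 catalysed release of BODIPY-GDP from Rap1B seen as fluorescence loss; nearly all actives have a fitted effect of over 75% in size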"}, "[10]": {"molecular_target": "Rap guanine nucleotide exchange factor 4 (Homo sapiens) (UniProt Q8WZA2)", "sequence (Q8WZA2 whole entry, looked up)": "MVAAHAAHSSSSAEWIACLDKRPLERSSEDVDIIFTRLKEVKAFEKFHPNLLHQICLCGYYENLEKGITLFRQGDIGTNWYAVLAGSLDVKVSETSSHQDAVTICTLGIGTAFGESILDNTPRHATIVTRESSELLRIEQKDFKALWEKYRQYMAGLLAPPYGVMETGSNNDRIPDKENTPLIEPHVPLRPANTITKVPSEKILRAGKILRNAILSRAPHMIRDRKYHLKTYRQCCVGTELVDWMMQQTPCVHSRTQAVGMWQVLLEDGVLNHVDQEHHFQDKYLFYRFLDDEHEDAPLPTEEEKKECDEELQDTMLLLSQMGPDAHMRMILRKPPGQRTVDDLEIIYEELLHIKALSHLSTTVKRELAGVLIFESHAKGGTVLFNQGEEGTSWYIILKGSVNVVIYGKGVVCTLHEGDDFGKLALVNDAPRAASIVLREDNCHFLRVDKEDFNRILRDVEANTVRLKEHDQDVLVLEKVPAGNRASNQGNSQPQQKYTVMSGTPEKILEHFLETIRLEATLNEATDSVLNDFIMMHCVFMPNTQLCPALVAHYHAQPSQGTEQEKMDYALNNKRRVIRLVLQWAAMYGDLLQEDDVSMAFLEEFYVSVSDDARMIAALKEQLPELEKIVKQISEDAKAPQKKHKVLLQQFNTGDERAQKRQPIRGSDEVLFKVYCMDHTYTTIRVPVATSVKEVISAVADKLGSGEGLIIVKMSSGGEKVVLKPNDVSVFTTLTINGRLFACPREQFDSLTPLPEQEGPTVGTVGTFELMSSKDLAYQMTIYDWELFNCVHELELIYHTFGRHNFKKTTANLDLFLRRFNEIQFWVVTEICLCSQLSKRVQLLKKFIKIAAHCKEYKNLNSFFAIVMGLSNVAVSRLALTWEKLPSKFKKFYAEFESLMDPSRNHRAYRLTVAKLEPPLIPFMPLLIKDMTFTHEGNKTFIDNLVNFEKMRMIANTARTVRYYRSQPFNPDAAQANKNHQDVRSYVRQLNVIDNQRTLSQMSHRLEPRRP", "test": "Confirmatory qHTS for agonist of cAMP-regulated guanine nucleotide exchange factor 4 (EPAC2) (AID 1645884);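 also: nucleotide exchange releases bodipy-GDP from Rap1 and this lowers its fluorescence; nearly all actives have a fitted effect of over 65% in size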"}, "[11]": {"molecular_target": "Rap guanine nucleotide exchange factor 4 (Homo sapiens) (UniProt Q8WZA2)", "test": "Confirmatory qHTS for antagonist of cAMP-regulated guanine nucleotide exchange factor 4 (EPAC2) (AID 1645885); also: nearly all actives have a fitted effect of over 25% in size"}, "[12]": {"molecular_target": "Rap guanine nucleotide exchange factor 3 (Homo sapiens) (UniProt O95398)", "test": "Counterscreen qHTS for antagonist of cAMP-regulated guanine nucleotide exchange factor 3 (EPAC1) (AID 1645888);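 also: fluorescence loss as bound BODIPY-GDP is released from Rap1B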", "procedure,_shortened": "(§1)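 Rap1B-BODIPY-GDP 250 nM + GDP 50 uM; cpds 7-pt, final 9.74 nM–152 uM (activator mode) or from 7.32 nM upwards (inhibitor mode); RT; FI 480/540 nm at 5 and 30 min, then ± cAMP, reread.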"}, "[13]": {"molecular_target": "Rap guanine nucleotide exchange factor 3 (Homo sapiens) (UniProt O95398)", "test": "Counterscreen qHTS for agonist of cAMP-regulated guanine nucleotide exchange factor 3 (EPAC1) (AID 1645889)", "procedure,_shortened": "as §1"}, "[14]": {"molecular_target": "Tyrosyl-DNA phosphodiesterase 1 (Homo sapiens) (UniProt Q9NUW8)", "sequence (Q9NUW8 whole entry, looked up)": "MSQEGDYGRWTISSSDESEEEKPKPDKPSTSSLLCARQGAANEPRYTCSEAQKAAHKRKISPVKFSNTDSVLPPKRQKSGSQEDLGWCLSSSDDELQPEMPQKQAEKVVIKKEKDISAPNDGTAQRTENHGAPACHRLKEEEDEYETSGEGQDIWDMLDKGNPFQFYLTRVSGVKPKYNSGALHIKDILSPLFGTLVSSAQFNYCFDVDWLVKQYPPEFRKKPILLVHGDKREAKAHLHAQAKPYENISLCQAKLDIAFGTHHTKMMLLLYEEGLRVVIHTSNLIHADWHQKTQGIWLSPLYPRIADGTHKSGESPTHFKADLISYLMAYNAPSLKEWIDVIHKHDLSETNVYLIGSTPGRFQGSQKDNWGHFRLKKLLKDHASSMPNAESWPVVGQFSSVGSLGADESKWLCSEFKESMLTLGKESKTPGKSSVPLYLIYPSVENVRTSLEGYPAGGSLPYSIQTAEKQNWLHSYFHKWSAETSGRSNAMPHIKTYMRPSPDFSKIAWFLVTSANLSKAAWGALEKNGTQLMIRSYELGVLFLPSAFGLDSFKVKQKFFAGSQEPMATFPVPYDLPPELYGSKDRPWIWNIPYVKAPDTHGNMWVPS", "test": "Confirmation Assay for Inhibitors of Tyrosyl-DNA Phosphodiesterase (TDP1) (AID 489007)", "conditions": "recombinant human TDP1 enzymatic activity, dose-response", "procedure,_shortened": "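Confirmation of primary-screen follow-ups in a qHTS format. Substrate cleavage by Tdp1 (1 nM) of a 3'-phosphotyrosine-FITC, 5'-biotin oligo (15 nM) was monitored as decreased AlphaScreen signal after a 5 min room-temperature reaction.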"}, "[15]": {"test": "qHTS profiling of the MIPE4 collection as inhibitors of Plasmodium falciparum (3D7) proliferation (AID 743344; call rule not given here)", "conditions": "P. falciparum 3D7 in erythrocytes, SYBR Green DNA fluorescence, 72 h; at 28.5 µM (top of the series)", "procedure,_shortened": "(§2)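 Erythrocytes infected with P. falciparum (0.3% parasitemia, 2.5% hematocrit) incubated with compounds 72 h at 37 C, 5% CO2. Lysis with saponin/Triton buffer containing SYBR Green I, overnight at room temperature in the dark; DNA fluorescence (485/535 nm) normalised to 0.29 uM artemisinin and DMSO.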"}, "[16]": {"test": "qHTS profiling of the MIPE4 collection as inhibitors of Plasmodium falciparum (DD2) proliferation (AID 743345; call rule not given here)", "conditions": "P. falciparum Dd2 in erythrocytes, SYBR Green DNA, 72 h; at 28.5 µM (top of the series)", "procedure,_shortened": "as §2"}, "[17]": {"test": "qHTS profiling of the MIPE4 collection as inhibitors of Plasmodium falciparum (DD2) proliferation (Rep 2) (AID 743346; call rule not given here)", "conditions": "P. falciparum Dd2 in erythrocytes, SYBR Green DNA, 72 h; at 28.5 µM (top of the series)", "procedure,_shortened": "as §2"}, "[18]": {"test": "qHTS profiling of the MIPE4 collection as inhibitors of Plasmodium falciparum (HB3) proliferation (AID 743347; call rule not given here)", "conditions": "P. falciparum HB3 in erythrocytes, SYBR Green DNA, 72 h; at 28.5 µM (top of the series)", "procedure,_shortened": "as §2"}}, "note": "Results filed as inconclusive are left out. Entries that show only a call come without a potency. The source made the active and inactive calls. Unless noted, calls follow the shape of the dose curve; as a rule, active = well fitted curve in the direction sought with a large enough effect; inconclusive = small, poorly fitted or top-dose-only effect, or another doubt; inactive = no such curve, though single readings can be large; an effect the other way counts as inactive or inconclusive."}
{"smiles": "[2H]C([2H])(Nc1nc(-c2ccccc2C([2H])(C([2H])([2H])[2H])C([2H])([2H])[2H])ncc1C)c1ccc(-n2ccnn2)cc1", "values": [{"measurement": "Potency", "setting": "[1]", "value": "inactive"}, {"measurement": "Potency", "setting": "[2]", "value": "inactive"}, {"measurement": "Potency", "setting": "[3]", "value": "inactive"}, {"measurement": "Z-AUC", "setting": "[4]", "value": "-0.917 (inactive)"}, {"measurement": "Z-AUC", "setting": "[4]; measured here: PEO1 parental Z-AUC", "value": -1.16}, {"measurement": "Z-AUC", "setting": "[4]; measured here: PEO4 Z-AUC", "value": -0.866}]}
{"smiles": "COc1ccc(-n2c(C)c(C(C)=O)c3cc(O)ccc32)cc1", "values": [{"measurement": "activity change, negative = inhibition", "setting": "[5]", "value": "-14.7% [at 17.2 µM] (inactive)"}, {"measurement": "activity change, negative = inhibition", "setting": "[6]", "value": "1.89% [at 17.2 µM] (inactive)"}, {"measurement": "Potency", "setting": "[7]", "value": "> 20.6 µM (inactive)"}, {"measurement": "Potency", "setting": "[1]", "value": "inactive"}]}
{"smiles": "CCN(CC)CCCn1c(-c2ccccc2)nc2c(N3CCOCC3)nc(C)nc21", "values": [{"measurement": "outcome", "setting": "[8]", "value": "inactive"}, {"measurement": "Potency", "setting": "[1]", "value": "inactive"}]}
{"smiles": "COC(=N)c1nc2ccc3ncnc(Nc4ccc(F)cc4Br)c3c2s1", "values": [{"measurement": "Potency", "setting": "[1]", "value": "inactive"}, {"measurement": "Potency", "setting": "[2]", "value": "inactive"}]}
{"smiles": "CC(=O)Nc1sc2c(c1-c1ccc(N3CCN(C)CC3)cc1)CCNC2", "values": [{"measurement": "Potency", "setting": "[1]", "value": "inactive"}, {"measurement": "Potency", "setting": "[2]", "value": "inactive"}]}
{"smiles": "COCCN(CCOC)c1nc(C)nc2c1nc(-c1ccccc1)n2CCN1CCCC1", "values": [{"measurement": "outcome", "setting": "[8]", "value": "inactive"}, {"measurement": "Potency", "setting": "[1]", "value": "inactive"}]}
{"smiles": "Cc1ccc(NS(=O)(=O)c2cc3c(cc2N[C@H](C)CO)NC(=O)CC3)cc1C", "values": [{"measurement": "Potency", "setting": "[1]", "value": "inactive"}, {"measurement": "Potency", "setting": "[2]", "value": "inactive"}]}
{"smiles": "CCOc1ccccc1CNc1ncnc2ccc(-c3c(C)noc3C)cc12", "values": [{"measurement": "Potency", "setting": "[1]", "value": "inactive"}, {"measurement": "outcome", "setting": "[9]", "value": "inactive"}, {"measurement": "outcome", "setting": "[10]", "value": "inactive"}, {"measurement": "Potency", "setting": "[11]", "value": "inactive"}, {"measurement": "outcome", "setting": "[12]", "value": "inactive"}, {"measurement": "outcome", "setting": "[13]", "value": "inactive"}]}
{"smiles": "Cc1ccc(NC(=O)CN2C(=O)N/C(=C\\c3cccn3-c3cccc(C(=O)O)c3)C2=O)cc1", "values": [{"measurement": "Potency", "setting": "[14]", "value": "1.12 µM (active)"}, {"measurement": "Potency", "setting": "[1]", "value": "inactive"}]}
{"smiles": "CC(C)(C)n1nc(Cc2cccc3ccccc23)c2c(N)ncnc21", "values": [{"measurement": "parasite growth, % of DMSO control", "setting": "[15]", "value": 23.2, "unit": "%"}, {"measurement": "parasite growth remaining, % of DMSO control (lower = more inhibition)", "setting": "[16]", "value": 58, "unit": "%"}, {"measurement": "parasite growth, % of control (lower = inhibition)", "setting": "[17]", "value": 52.6, "unit": "%"}, {"measurement": "growth, % of control", "setting": "[18]", "value": 12.7, "unit": "%"}, {"measurement": "Potency", "setting": "[1]", "value": "inactive"}, {"measurement": "Potency", "setting": "[2]", "value": "inactive"}]}
